Whole data set: some 140,000 sequences, median “enrichment ratio after two sorts for PhoP signalling” near 0, cut for the highest 2% near 11. What follows is part of a selection rich in the highest values, with near analogues and random picks from the rest.
B1: PhoQ; a variant is named by its letters at X, in order, P23837 (parent)
chain: MKKLLRLFFPLSLRVRFLLATAAVVLVLSLAYGMVALIGYSVSFDKTTFRLLRGESNLFYTLAKWENNKLHVELPENIDKQSPTMTLIYDENGQLLWAQRDVPWLMKMIQPDWLKSNGFHEIEADVNDTSLLLSGDHSIQQQLQEVREDDDDAEMTHSVAVNVYPATSRMPKLTIVVVDTIPVELKSSYMVWSWFIYVLSANLLLVIPLLWVAAWWSLRPIEALAKEVRELEEHNRELLNPATTRELTSLVRNLNRLLKSERERYDKYRTTLTDLTHSLKTPLXXLQXXLRSLRSEKMSVSDAEPVMLEQISRISQQIGYYLHRASMRGGTLLSRELHPVAPLLDNLTSALNKVYQRKGVNISLDISPEISFVGEQNDFVEVMGNVLDNACKYCLEFVEISARQTDEHLYIVVEDDGPGIPLSKREVIFDRGQRVDTLRPGQGVGLAVAREITEQYEGKIVAGESMLGGARMEVIFGRQHSAPKDE

Variants of: B1
Assay: enrichment ratio after two sorts for PhoP signalling (ratio (wild type AVST 3.29)); higher = more functional
Conditions: with PhoP (E. coli)

| Variant | enrichment ratio |
| --- | --- |
| DCCE | ≤ 0.25 |
| THTS | 1.63 |
| SNKW | ≤ 0.25 |
| SQFG | ≤ 0.25 |
| TNGL | 12.6 |
| MNGL | 9.61 |
| TNGI | 15.2 |
| TLHF | ≤ 0.25 |
| KAQF | ≤ 0.25 |
| TLQF | 15.7 |
| MNGI | 5.05 |
| TNGD | ≤ 0.25 |
| TNNL | 0.757 |
| DQWL | ≤ 0.25 |
| LLTH | ≤ 0.25 |
| CFSY | ≤ 0.25 |
| QPRN | ≤ 0.25 |
| FNQY | ≤ 0.25 |
| DTFM | ≤ 0.25 |
| LQVE | ≤ 0.25 |
| AMMI | 15 |
| AMMQ | 13.1 |
| ADMQ | ≤ 0.25 |
| AMMV | 21.8 |
| AMMD | ≤ 0.25 |
| AMPV | ≤ 0.25 |

| Variant | enrichment ratio |
| --- | --- |
| NMMI | ≤ 0.25 |
| AMMS | 1.12 |
| AIMQ | ≤ 0.25 |
| GMVM | 3.22 |
| SNKV | ≤ 0.25 |
| QQCV | ≤ 0.25 |
| HHKS | ≤ 0.25 |
| ISVD | ≤ 0.25 |
| AFGA | ≤ 0.25 |
| NYGC | ≤ 0.25 |
| WHYL | ≤ 0.25 |
| QGGY | 14.3 |
| QPGY | ≤ 0.25 |
| QGWY | 75.8 |
| QGPY | ≤ 0.25 |
| FFGY | ≤ 0.25 |
| FFWY | ≤ 0.25 |
| AGIM | 11.8 |
| MEIM | 48.5 |
| AGDM | ≤ 0.25 |
| QEIM | ≤ 0.25 |
| AGRM | ≤ 0.25 |
| TQWM | ≤ 0.25 |
| TQRM | ≤ 0.25 |
| SAWM | 3.72 |
| SAIM | 11.6 |

| Variant | enrichment ratio |
| --- | --- |
| NAIM | ≤ 0.25 |
| TQGM | 14.5 |
| MMIM | ≤ 0.25 |
| GPHN | ≤ 0.25 |
| RDSY | ≤ 0.25 |
| HQTV | ≤ 0.25 |
| ISLP | ≤ 0.25 |
| DTRI | 1.89 |
| VMYN | ≤ 0.25 |
| KYIM | ≤ 0.25 |
| STIM | 15.3 |
| SEWM | 3.99 |
| SGRM | ≤ 0.25 |
| SGIM | 23.7 |
| ITIM | ≤ 0.25 |
| SRIM | 13.7 |
| SEIM | 15.1 |
| SGDM | ≤ 0.25 |
| YTIM | 1.25 |
| RGIM | ≤ 0.25 |
| TGIM | ≤ 0.25 |
| NCFV | ≤ 0.25 |
| ACCP | ≤ 0.25 |
| AHDV | ≤ 0.25 |
| IAPL | 0.723 |
| FWFH | ≤ 0.25 |

| Variant | enrichment ratio |
| --- | --- |
| NRLH | ≤ 0.25 |
| YSSN | ≤ 0.25 |
| SLIM | ≤ 0.25 |
| SAGM | 12.9 |
| TQIM | 17.9 |
| SNIM | ≤ 0.25 |
| TQGP | ≤ 0.25 |
| IQGH | ≤ 0.25 |
| TQGH | 18.9 |
| TQIV | 1.59 |
| SAGD | ≤ 0.25 |
| SQIM | 20.8 |
| SAPM | 2.5 |
| TQPM | ≤ 0.25 |
| YRHV | ≤ 0.25 |
| SCLV | 9.82 |
| QTDD | ≤ 0.25 |
| AISA | 10.4 |
| AFMR | ≤ 0.25 |
| MLCP | ≤ 0.25 |
| HKNV | ≤ 0.25 |
| RAQI | ≤ 0.25 |
| MIHT | ≤ 0.25 |
| DVMK | ≤ 0.25 |
| WFDE | ≤ 0.25 |
| HTHH | ≤ 0.25 |

| Variant | enrichment ratio |
| --- | --- |
| ADIM | ≤ 0.25 |
| YDIM | ≤ 0.25 |
| TQGG | 1.42 |
| TQGQ | 28 |
| TQGA | 2.57 |
| ATIM | 19.5 |
| TDIS | 1.04 |
| HSAY | ≤ 0.25 |
| EAHH | ≤ 0.25 |
| YEYT | ≤ 0.25 |
| DFEY | ≤ 0.25 |
| SNCC | 14.7 |
| KYCC | ≤ 0.25 |
| SRCC | 0.803 |
| SQCC | 8.97 |
| KSCC | ≤ 0.25 |
| WICC | ≤ 0.25 |
| NSCC | ≤ 0.25 |
| SSCC | 17.1 |
| TSCC | 17.3 |
| SSTC | 10.3 |
| IQCC | ≤ 0.25 |
| SICC | 17.3 |
| IFYT | ≤ 0.25 |
| FSGP | ≤ 0.25 |
| NGLQ | ≤ 0.25 |

| Variant | enrichment ratio |
| --- | --- |
| YYFP | ≤ 0.25 |
| TQCC | 65 |
| STCC | 13.7 |
| CTCC | ≤ 0.25 |
| FQCC | ≤ 0.25 |
| ITCC | ≤ 0.25 |
| TTCC | 11.5 |
| YTCC | ≤ 0.25 |
| DWCC | ≤ 0.25 |
| GTCC | ≤ 0.25 |
| EYTF | ≤ 0.25 |
| NSIQ | ≤ 0.25 |
| HLYG | ≤ 0.25 |
| PLPH | ≤ 0.25 |
| MDHD | ≤ 0.25 |
| IKKC | ≤ 0.25 |
| ANYN | ≤ 0.25 |
| AIIL | 1.11 |
| ANIL | 22.8 |
| ARSL | 0.309 |
| ADVL | 3.21 |
| ADSL | ≤ 0.25 |
| AHIL | ≤ 0.25 |

Source: a collection of fitness landscapes (doi:10.1126/science.1257360)
